# Compounds without any hit were thinned out: in the full panel of roughly 83,000, 20% have a hit.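 Percent growth is the endpoint: 0 to 100 indicates growth inhibition (40 means 60% inhibition), 0 means no net growth, and negative values indicate cell death.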 A number with no mark means an inactive call. The source made the active and inactive calls. The calls were made as follows: active = growth percent below 10; inactive = the rest.
# System: SF-268 CNS
# Assay: NCI-60 one-dose screen, 48 h (100 = growth as untreated, 0 = no growth, -100 = all killed)
# Conditions: 10 µM unless noted
row,SMILES,growth
1,O=C(NNC(=O)c1ccc(-n2cc(-c3ccccc3)nn2)cc1)Nc1ccccc1,90.2%
2,COc1ccc(-c2csc(N(C(=O)N3CCN(c4cc5c(cc4F)c(=O)c(C(=O)O)cn5C4CC4)CC3)c3ccccc3)n2)cc1,22.9%
3,O=Nc1c(-c2c(O)[nH]c3ncccc23)[nH]c2ccccc12,66.2%
4,CCN1CC(=O)N(/N=C2\C(=O)Nc3ccccc32)C1=S,103%
5,O=C1CC(N2C(=O)/C(=C/C(Cl)=C\c3ccc([N+](=O)[O-])cc3)SC2=S)C(=O)N1c1ccc(Cl)cc1 (stereo not given),21.8%
6,CN(C)C1CCN(Cc2ccc(NC(=O)c3cncc(C#Cc4cnc(N)c5ncccc45)c3)cc2C(F)(F)F)CC1,81.3%
7,Cn1cc(-c2nonc2-c2c[nH]c3ccc(Br)cc23)c2cc(Br)ccc21,37.8%
8,C[C@@H]1CCC[C@H]1CC(N)C(=O)O (stereo not given in full),105%
9,S=C(Nc1ccc(-c2nc(N3CCOCC3)c3cccn3n2)cc1)Nc1cccnc1,53.1%
10,O=C(CN1C(=O)CCC1=O)Nc1ncc(Cc2ccc(F)cc2)s1,91.2%
11,CN1CCN(C(=O)OCc2ccc3c(Cl)cc(Cl)c(O)c3n2)CC1,53.3%
12,O=C(O)[C@@H]1c2ccccc2-c2ccccc2[C@H]1C(=O)O,105%
13,Clc1ccc(Sc2cnc(-c3ccccc3)o2)cc1,93.5%
14,C=C(C)[C@@H]1CC[C@]2(C(=O)NCC#CCN3CCN(C)CC3)CC[C@]3(C)[C@H](CC[C@@H]4[C@@](C)(CCC#N)[C@H](C(=C)C)CC[C@]43C)[C@@H]12,62.4%
15,Cc1ccc(/C=N/Nc2nc(Nc3ccccc3)nc(-n3nc(C)cc3C)n2)cc1,44%
16,COc1ccc(/C(C)=C(/c2ccc(OCCCN(C)C)cc2)c2ccc(OC(=O)Cc3ccccc3)cc2)cc1,76%
17,CCOC(=O)C1=C(NC)OCC1=O,98.6%
18,C#CCOc1ccc2ncnc(Nc3cccc(NC(=O)C=C)c3)c2c1,55.9%
19,COc1cc(-n2cc(-c3cc(O)c(C/C=C(\C)CCC=C(C)C)c(O)c3)nn2)cc2c1O[C@]1(C)CC[C@@H](O)C(C)(C)[C@H]1C2,20.9%
20,N#C/C(=C\c1ccc(Br)cc1)n1nnc2ccc(F)cc21,42.5%

row,SMILES,growth
1,CCN(CC)CCNC(=O)c1cn2ncnc(Oc3ccc(NC(=O)Nc4ccc(Cl)c(C(F)(F)F)c4)c(F)c3)c2c1C,43.1%
2,Cc1nc(N2CCOCC2)sc1S(N)(=O)=O,94%
3,CC(=O)N(N=Nc1ccccc1)c1cccc2ccccc12,92.8%
4,Cc1ccc(-c2nc(N3CCNCC3)c3oc(-c4ccccc4)nc3n2)cc1,7.93% (active)
5,Cc1cc2c(O)c(-c3cc(Cl)ccc3Cl)c3sc(=O)oc3c2cc1C,65%
6,N=C(N)c1ccc(-c2ccc(-c3cc(Cl)cc(Cl)c3)o2)o1,-56.4% (active)
7,CC1=Nc2cnc(Nc3ccc(OCCN4CCCCC4)cc3)nc2Nc2ccccc21,64.9%
8,Cc1cccnc1NC(=S)Nc1ncccc1C,108%
9,CN1C(=O)/C(=C/c2ccc(C(=O)Nc3ncc(Cc4ccc(Cl)cc4)s3)cc2)SC1=S,56.8%
10,COc1ccc(-c2nnc3n(C)c(=O)c4ccccc4n23)cc1N,55.8%
11,CC1=C(CCC(C)N(C)Cc2ccc(OCCCN3CCCC3)cc2)C(C)(C)CCC1 (stereo not given),48.2%
12,CCCc1cc(NC)nc(S(=O)(=O)CC)n1,98.4%
13,Cc1cccc(Cl)c1NC(=O)c1ccc2nc(NC(=O)NCCN(C)C)sc2c1,93.6%
14,O=c1oc2ccccc2cc1C1=NN=C(SCc2ccccc2)SC1,97.1%
15,CC1(c2ccccc2O)NN=C(/N=C/c2cccc([N+](=O)[O-])c2)N1C(Cc1c[nH]c2ccccc12)C(=O)O (stereo not given),95.7%
16,CC(O)c1cnc(/C=C2\SC(=S)N(Cc3ccccc3)C2=O)s1 (stereo not given),84.3%
17,Cc1ccc(CNc2ccc(Cl)cc2NCc2ccc(C)c(O)c2)cc1O,28.3%
18,NC(=O)c1c(NC(=O)c2ccccc2)sc2c1CCC(=O)C2,17.7%
19,CCn1c(=S)sc2c(Nc3ccc(F)cc3)nc(-c3cccnc3)nc21,56.4%
20,COc1cc(C(=O)n2nc(N3CCN(C)CC3)c3cc(N)ccc32)cc(OC)c1OC,47.2%

# System: SF-295 CNS
# Assay: as above
# Conditions: 10 µM unless noted
row,SMILES,growth
1,O=C(NNC(=O)c1ccc(-n2cc(-c3ccccc3)nn2)cc1)Nc1ccccc1,101%
2,COc1ccc(-c2csc(N(C(=O)N3CCN(c4cc5c(cc4F)c(=O)c(C(=O)O)cn5C4CC4)CC3)c3ccccc3)n2)cc1,3.69% (active)
3,O=Nc1c(-c2c(O)[nH]c3ncccc23)[nH]c2ccccc12,94.9%
4,CCN1CC(=O)N(/N=C2\C(=O)Nc3ccccc32)C1=S,96.6%
5,O=C1CC(N2C(=O)/C(=C/C(Cl)=C\c3ccc([N+](=O)[O-])cc3)SC2=S)C(=O)N1c1ccc(Cl)cc1 (stereo not given),40.7%
6,CN(C)C1CCN(Cc2ccc(NC(=O)c3cncc(C#Cc4cnc(N)c5ncccc45)c3)cc2C(F)(F)F)CC1,93.9%
7,Cn1cc(-c2nonc2-c2c[nH]c3ccc(Br)cc23)c2cc(Br)ccc21,22.4%
8,C[C@@H]1CCC[C@H]1CC(N)C(=O)O (stereo not given in full),106%
9,S=C(Nc1ccc(-c2nc(N3CCOCC3)c3cccn3n2)cc1)Nc1cccnc1,25.6%
10,O=C(CN1C(=O)CCC1=O)Nc1ncc(Cc2ccc(F)cc2)s1,99.3%
11,CN1CCN(C(=O)OCc2ccc3c(Cl)cc(Cl)c(O)c3n2)CC1,45.3%
12,O=C(O)[C@@H]1c2ccccc2-c2ccccc2[C@H]1C(=O)O,98.8%
13,Clc1ccc(Sc2cnc(-c3ccccc3)o2)cc1,97.4%
14,C=C(C)[C@@H]1CC[C@]2(C(=O)NCC#CCN3CCN(C)CC3)CC[C@]3(C)[C@H](CC[C@@H]4[C@@](C)(CCC#N)[C@H](C(=C)C)CC[C@]43C)[C@@H]12,94.2%
15,Cc1ccc(/C=N/Nc2nc(Nc3ccccc3)nc(-n3nc(C)cc3C)n2)cc1,-40.7% (active)
16,COc1ccc(/C(C)=C(/c2ccc(OCCCN(C)C)cc2)c2ccc(OC(=O)Cc3ccccc3)cc2)cc1,51.3%
17,CCOC(=O)C1=C(NC)OCC1=O,106%
18,C#CCOc1ccc2ncnc(Nc3cccc(NC(=O)C=C)c3)c2c1,91.6%
19,COc1cc(-n2cc(-c3cc(O)c(C/C=C(\C)CCC=C(C)C)c(O)c3)nn2)cc2c1O[C@]1(C)CC[C@@H](O)C(C)(C)[C@H]1C2,-53% (active)
20,N#C/C(=C\c1ccc(Br)cc1)n1nnc2ccc(F)cc21,44%

row,SMILES,growth
1,CCN(CC)CCNC(=O)c1cn2ncnc(Oc3ccc(NC(=O)Nc4ccc(Cl)c(C(F)(F)F)c4)c(F)c3)c2c1C,-52.8% (active)
2,Cc1nc(N2CCOCC2)sc1S(N)(=O)=O,94.1%
3,CC(=O)N(N=Nc1ccccc1)c1cccc2ccccc12,68.2%
4,Cc1ccc(-c2nc(N3CCNCC3)c3oc(-c4ccccc4)nc3n2)cc1,-23.2% (active)
5,Cc1cc2c(O)c(-c3cc(Cl)ccc3Cl)c3sc(=O)oc3c2cc1C,72.5%
6,N=C(N)c1ccc(-c2ccc(-c3cc(Cl)cc(Cl)c3)o2)o1,-83.5% (active)
7,CC1=Nc2cnc(Nc3ccc(OCCN4CCCCC4)cc3)nc2Nc2ccccc21,76.5%
8,Cc1cccnc1NC(=S)Nc1ncccc1C,81.2%
9,CN1C(=O)/C(=C/c2ccc(C(=O)Nc3ncc(Cc4ccc(Cl)cc4)s3)cc2)SC1=S,33%
10,COc1ccc(-c2nnc3n(C)c(=O)c4ccccc4n23)cc1N,10.7%
11,CC1=C(CCC(C)N(C)Cc2ccc(OCCCN3CCCC3)cc2)C(C)(C)CCC1 (stereo not given),-4.45% (active)
12,CCCc1cc(NC)nc(S(=O)(=O)CC)n1,99.9%
13,Cc1cccc(Cl)c1NC(=O)c1ccc2nc(NC(=O)NCCN(C)C)sc2c1,86.7%
14,O=c1oc2ccccc2cc1C1=NN=C(SCc2ccccc2)SC1,98.9%
15,CC1(c2ccccc2O)NN=C(/N=C/c2cccc([N+](=O)[O-])c2)N1C(Cc1c[nH]c2ccccc12)C(=O)O (stereo not given),107%
16,CC(O)c1cnc(/C=C2\SC(=S)N(Cc3ccccc3)C2=O)s1 (stereo not given),102%
17,Cc1ccc(CNc2ccc(Cl)cc2NCc2ccc(C)c(O)c2)cc1O,74.2%
18,NC(=O)c1c(NC(=O)c2ccccc2)sc2c1CCC(=O)C2,33.4%
19,CCn1c(=S)sc2c(Nc3ccc(F)cc3)nc(-c3cccnc3)nc21,50.6%
20,COc1cc(C(=O)n2nc(N3CCN(C)CC3)c3cc(N)ccc32)cc(OC)c1OC,4.42% (active)
